In the library only some 14% were active in any assay of this set; here they are far more common.
Marburg entry inh: blocks Marburg virus binding to or entry into cells; Potency, µM (top dose mostly 37.8 µM), for the others: at the top dose activity change, negative = inhibition, actives largely listed as inhibitors; Marburg virus pseudotyped entry inhibition, cell reporter; actives 1.8% (n = 300,000); calls by dose curve; tested in HEK293 cells; also: potency is read from the fitted curve at half-maximal effect
Pf growth 96h: inhibits malaria parasite growth, 96 h | actives 6.9% (n = 320,000) | P. falciparum luciferase reporter growth, 96 h | Potency, µM (highest dose often 28.7 µM), for the others: at the highest dose activity change, negative = inhibition, hits mostly inhibitors | AID 504834; also: potency is read from the fitted curve at half-maximal effect
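P. falciparum expressing integrated firefly luciferase, in erythrocytes at 2% hematocrit, 0.05% parasitemia, incubated with compounds 96 h at 37 C, 5% CO2. Growth inhibition read as loss of luminescence; two-generation exposure targets delayed-death apicoplast inhibitors.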
HCV inh: blocks hepatitis C virus; Huh7.5.1 HCVcc-Cre infection, luciferase reporter, 44 h; Potency, µM (highest dose often 41.8 µM), inactives show at the top dose activity change, negative = inhibition, most hits filed as inhibitors; actives 3.4% (n = 340,000); AID 651820; also: potency is read from the fitted curve at half-maximal effect
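1,000 cells/well; 4 h culture; + compound; + HCVcc-Cre (~0.5 moi); 44 h; luciferase substrate, RT 15 min; read 15 sec.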
Pf growth 48h: P. falciparum growth inhibition at 48 hours (one generation); P. falciparum luciferase growth in erythrocytes, 48 h; actives 5.9% (n = 310,000); Potency, µM (doses to about 28.7 µM), for inactives: at the highest dose activity change, negative = inhibition, actives largely listed as inhibitors; also: potency is read from the fitted curve at half-maximal effect
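Luminescence readout; reporter = integrated firefly luciferase in P. falciparum. RBC culture at 2% hematocrit, 0.1% parasitemia final, 37 C/5% CO2; decreased signal taken as growth inhibition.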
Lassa entry inh: Lassa virus entry inhibition; actives 1.2% (n = 300,000); AID 540256; Lassa virus pseudotype entry inhibition, cell reporter; Potency, µM (titrated, usually from 37.9 µM), inactives show top-dose activity change, negative = inhibition, hits mostly inhibitors; calls by dose curve; tested in HEK293 cells; also: potency is read from the fitted curve at half-maximal effect; nearly all actives have a fitted effect of over 50% in size
HCMV antiviral: blocks human cytomegalovirus replication; HFF cells, HCMV-luciferase reporter, 72 h; hits give low values; activity change, negative = inhibition, % at 57.5 µM; actives 4.5% (n = 410,000); in the data active = activity change below about -60%; inconclusive = no clear call, values can overlap the other calls; inactive = above about -39%
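Compounds were evaluated in HFFs infected with an HCMV luciferase reporter virus (MOI 1 PFU/cell). Luciferase in lysates collected 72 h post infection served as the replication measure.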
* marks the source's active call; other numbers are inactive results; u = inconclusive; x = no result shown; [ ] = remark or other dose. Unless noted, calls follow the shape of the dose curve; as a rule, active = well fitted inhibition curve with a large enough effect; inconclusive = small, poorly fitted or top-dose-only effect, or another doubt; inactive = no such curve, though single readings can be large or run the other way. % is scaled to controls: 0 for no effect and ±100 for the full control effect.

SMILES | Marburg entry inh | Pf growth 96h | HCV inh | Pf growth 48h | Lassa entry inh | HCMV antiviral
CN(N=Cc1ccc2c(c1)OCO2)C(=O)c1ccccc1N | x | x | x | x | x | 21.2
CCN(CC)c1nc(SCCOC(=O)Nc2ccccc2)nc(N(CC)CC)n1 | u | 10.4µM* | u | u | u | 38.1
O=C(CN1C(=O)NC2(CCCC2)C1=O)Nc1cc(Cl)ccc1N1CCCCC1 | u | 13.1µM* | 5.4% | u | 3.2% | -15.8
CCOC(=O)c1cccn1C1C(=O)N(Cc2ccc(Cl)nc2)c2ccccc21 (stereo not drawn) | x | x | x | x | x | -10.2
Cc1cc(C)cc(NC(=O)CCc2c(C)nc3c(c2C)c(=O)n(C)c(=O)n3C)c1 | 2.6%[46.1 µM] | x | x | x | u | -9.8
O=Cc1ccc(F)c([B-](F)(F)F)c1 | x | x | -31.8% | x | x | 3.0
Cc1cc(NC(=O)CN2C(=O)NC3(CCCCCC3)C2=O)ccc1Br | x | -21.6% | u | -27.8% | x | 37.9
CCN(CC)C(=O)CSC(Nc1ccc(F)cc1)=C(C#N)C#N | u | 0.1% | -0.3% | 3.4% | -12.1%[46.1 µM] | 15.5
COc1ccc(N(C)S(=O)(=O)c2ccc3c(c2)oc(=O)n3C)cc1 | -12.4% | 7.38µM* | 0.5% | -9.9% | u | -6.3
CNCc1c(OCc2ccc(F)cc2)ccc2ccccc12 | u | u | -3.0% | 14.7µM* | u | 5.5
CCOC(=O)C1(Cc2cccc(OC)c2)CCN(Cc2ccc(OC)c(OC)c2)CC1 | 4.47µM* | u | 11.2µM* | u | u | -27.4
N/C(CN1CCCC1=O)=N\OC(=O)c1ccc(Cl)cc1 | 0.5% | 11.7µM* | 34.1% | 0.6% | u | 39.4
O=C(C[C@@H]1CC[C@H](NC(=O)c2ccc3c(c2)OCO3)[C@@H](CO)O1)NCc1ccc(F)cc1 | x | x | x | x | x | -7.5
CCOC(=O)/C(=C/c1ccc(OC(F)F)cc1)C1=Nn2c(nnc2-c2ccc(Cl)cc2)SC1 | u | x | u | x | u | -97.8*
CCN(CC)CCN1C(=O)C(=O)/C(=C(\O)c2ccc(Cl)cc2)[C@@H]1c1ccncc1 | 1.9% | x | x | x | x | x
Cc1cc2c(n1-c1ccc(C(=O)NCc3ccc(OC(C)C)cc3)cc1)CCCC2 | x | x | x | x | u | -98.6*
Nc1nnn(CC(=O)N/N=C/c2ccccc2Cl)n1 | -3.8%[46.1 µM] | 51.5% | 12.5% | 13.0% | -16.5% | -3.8
COC(=O)c1cc(NC(=O)c2oc(=O)c3ccccc3c2-c2ccccc2)cc(C(=O)OC)c1 | -0.3%[46.1 µM] | x | x | x | 4.7%[46.1 µM] | 22.0
Cc1noc(C)c1COC(=O)c1ccccc1NC(=O)Cc1ccccc1 | u | u | u | u | -22.4% | 67.9
O=C(c1ccc(F)cc1)N1CCC(C(=O)N2CCN(Cc3ccc4c(c3)OCO4)CC2)CC1 | -1.9% | 3.3% | u | -4.4% | 8.0% | -1.5
COc1ccc(C(=O)NN/C=C/C(=O)c2ccc(Br)cc2)cc1 | x | x | x | x | x | 48.7
CCCC(=O)N1CCN(c2ccc(NC(=O)c3ccc(N4CCCC4)c([N+](=O)[O-])c3)cc2Cl)CC1 | u | x | u | x | -0.2% | -8.9
CCCCn1cc(S(=O)(=O)c2cccc(C)c2)c(=O)c2cc(F)c(N3CCOCC3)cc21 | x | x | x | x | -20.1%[46.1 µM] | 17.4
Cc1ccccc1[C@@H](OCCN(C)C)c1ccccc1 | -36.1% | x | x | x | x | x
CCCc1nc2c(C)cc(Br)cn2c1Cc1cccc(F)c1 | x | x | x | x | x | 66.1
SMILES | Marburg entry inh | Pf growth 96h | HCV inh | Pf growth 48h | Lassa entry inh | HCMV antiviral
CN(C)S(=O)(=O)c1ccc(C(=O)NCc2ccco2)cc1 | -2.1%[46.1 µM] | 4.8% | 2.8% | 62.5% | -5.0%[46.1 µM] | -4.0
CN(C)c1ccc(C=c2c3ccccc3n3c2cc(-c2ccc(Cl)cc2)[n+]3C)cc1 | u | x | u | x | u | -99.2*
CC(C)(C)c1ccc(C(=O)NC(=S)Nc2ccc(N3CCOCC3)cc2)cc1 | 0.794µM* | 11.7µM* | 3.2% | u | u | -18.8
CCN1C(=O)N(S(=O)(=O)C(F)(F)F)C(c2ccccc2)C(C(=O)OC)=C1C (stereo not drawn) | -6.0%[14.2 µM] | x | x | x | u | x
Cc1cc(C)cc(NC(=O)CSc2nc(-c3cccc(Cl)c3)nc3c2Cc2c(CO)cnc(C)c2O3)c1 | x | x | x | x | -2.8%[46.1 µM] | -10.2
COc1ccc(NC(=O)c2ccc(NCCCN3CCOCC3)c([N+](=O)[O-])c2)cc1 | -17.3% | -2.7% | 12.6µM* | u | 7.1% | -0.6
O=C1c2cnc3nc(SCc4cccc(Cl)c4)nn3c2CC2c3ccccc3CCN12 (stereo not drawn) | -16.4% | 72.4% | 11.2µM* | u | -19.6% | -25.1
CC(=O)Nc1c(C(=O)Nc2cccc(C)c2)nnn1-c1ccc(C)cc1 | 16.3%[46.1 µM] | x | x | x | u | -61.9*
Cc1cc(C(=O)OCC(=O)N(C)c2ccccc2)ccc1[N+](=O)[O-] | 6.9%[46.1 µM] | 19.2% | -8.0% | 4.3% | -4.4%[46.1 µM] | -62.9*
COC(=O)[C@@]1(Cc2ccc(F)cc2)[C@H]2c3cc(C(=O)N4CCCC4)n(CCCNc4ncc(C(F)(F)F)cc4Cl)c3C[C@H]2CN1C(=O)c1ccccc1 | x | u | -10.1% | 2.08µM* | x | x
Cc1ccc(NC(=O)c2c(C)oc3nc(C)nc(N4CCCC4)c23)c(C)c1 | x | x | x | x | u | -32.1
COC(=O)c1c(NC(=O)c2ccc([N+](=O)[O-])o2)sc2c1CCN(C(C)C)C2 | u | u | 2.82µM* | 14.7µM* | u | u
COc1ccc2c(c1)-c1c(sn(-c3ccc(OC)c(OC)c3)c1=S)C(C)(C)N2 | u | 10.4µM* | 2.51µM* | u | u | -5.0
COc1ccc(NC(=O)C2CCC(CNS(=O)(=O)c3cccc4nsnc34)CC2)cc1OC (stereo not drawn) | 12.5%[46.1 µM] | x | x | x | -3.1%[46.1 µM] | -7.2
C=CCN(c1ccccc1)S(=O)(=O)c1cc(C(=O)NC2=NCCS2)ccc1Cl | 3.7% | u | 16.1% | u | -1.7% | 3.0
O=C(CN1CCN(c2cccc(Cl)c2)CC1)NCc1ccccc1 | x | 10.4µM* | 13.1% | 1.4% | x | 25.9
CN(C)C1=NC[C@H](Cc2ccccc2)N1CCCC1CCCCC1 | x | 5.22µM* | 3.98µM* | 7.38µM* | x | -3.0
C/C(=N\NC(=O)COc1ccc(C(C)(C)C)cc1)c1cc2ccccc2o1 | 10µM* | 0.0% | 9.9% | 189.2% | 3.16µM* | -37.7
COc1ccc(CN(C)C(=O)/C=C/c2ccc(S(=O)(=O)N3CCCCCC3)cc2)cc1 | u | 13.1µM* | 11.2µM* | 9.28µM* | 5.01µM* | u
COc1ccc(CCC(=O)Nc2cc(Cl)ccc2N2CCN(C)CC2)cc1 | u | 4.65µM* | u | 7.38µM* | -26.8% | -3.4
CN(C(=O)c1cccc(NC(=O)Cc2ccc([N+](=O)[O-])cc2)c1)C1CC1 | x | x | u | x | x | -16.0
